Source: PubChem BioAssay (National Center for Advancing Translational Sciences (NCATS))
The list is not random: actives were taken first. Their share in the collection is about 3.3%.
PI4K2A block – qHTS for small molecular inhibitors of PI4K2A | Phosphatidylinositol 4-kinase type 2-alpha (Homo sapiens), Q9BTU6 | purified PI4K2A, ADP-Glo luminescence, 1 h; active compounds read low | activity change, negative = inhibition, % at 76.9 µM | 420,000 tested, 0.13% active | AID 1346378, 2018; in the data active = activity change below about -50%; inconclusive = mostly about -30% to -49%;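 also: -100% = wells without enzyme as full effect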
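PI4K2A activity was measured by ADP-Glo luminescence: enzyme (4 ug/mL stock) and phosphatidylinositol (1.2 mM stock) in Tris pH 7.5/MgCl2/EGTA/Triton X-100 buffer were reacted with ATP (300 microM stock) for one hour at ambient temperature.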
D3 ag – qHTS of D3 Dopamine Receptor Agonist: qHTS | D3R DiscoveRx beta-arrestin cells, luminescence, 90 min | D(3) dopamine receptor (Homo sapiens), P35462 | max activation, % | 410,000 tested, 0.58% active; in the data active = max activation above about 30%; also: 0% is about no effect
Target sequence (P35462 whole entry, looked up): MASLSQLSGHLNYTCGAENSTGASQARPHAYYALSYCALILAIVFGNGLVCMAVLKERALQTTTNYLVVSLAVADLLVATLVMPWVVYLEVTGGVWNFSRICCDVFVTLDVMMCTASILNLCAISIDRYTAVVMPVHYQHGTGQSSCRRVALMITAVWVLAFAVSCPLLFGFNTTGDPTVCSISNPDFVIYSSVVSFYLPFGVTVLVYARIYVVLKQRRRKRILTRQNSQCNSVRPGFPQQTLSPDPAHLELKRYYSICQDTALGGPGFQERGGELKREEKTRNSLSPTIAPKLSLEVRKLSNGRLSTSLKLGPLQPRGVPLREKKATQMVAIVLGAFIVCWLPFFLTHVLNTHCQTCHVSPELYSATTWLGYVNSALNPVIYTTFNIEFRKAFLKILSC
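Agonist-mode cell screen: cells plated at 1500/well and incubated overnight at 37 °C, then exposed to library compounds for 90 min at 37 °C. Detection reagent was added for 30–60 min at room temperature, and luminescence was read.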
D3 antag – qHTS of D3 Dopamine Receptor Antagonist: qHTS; D3R cells, DiscoveRx beta-arrestin luminescence, antagonist mode; active compounds read low; D(3) dopamine receptor (Homo sapiens), P35462; max response, negative = inhibition, %; 360,000 tested, 2.5% active; in the data active = max response below about -50%; inconclusive = no clear call, values can overlap the other calls; also: % is scaled to controls: 0 for no effect and ±100 for the full control effect
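Cells plated overnight at 1500 cells/well, then exposed to library compounds with dopamine controls for 90 minutes at 37 degrees C. DiscoveRx reagent added for 30–60 minutes at room temperature; luminescence read, quantitative HTS format.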
PI5P4K alpha inh – qHTS for Inhibitors of phosphatidylinositol 5-phosphate 4-kinase (PI5P4K); Phosphatidylinositol 5-phosphate 4-kinase type-2 alpha (Homo sapiens), P48426; PI5P4Kalpha enzyme, ADP-Glo luminescence, 60 min; active compounds read low; max response, %; 330,000 tested, 1.2% active; active = max response of -50% or lower; inconclusive = between -30% and -50%; inactive = -30% or higher; also: value at the top dose of about 77 µM; % is scaled to controls: 0 for no effect and ±100 for the full control effect
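ADP-Glo luminescence end-point after a 60 min room-temperature kinase reaction. PI5P4Kalpha and substrate in HEPES pH 7.4 buffer with EGTA, 0.1% CHAPS and 5% DMSO; ATP at 5 microM final.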
LDHA block – qHTS assay for inhibitors of human lactate dehydrogenase. L-lactate dehydrogenase A chain (Homo sapiens), P00338. purified LDHA, NADH/diaphorase-resazurin fluorescence; active compounds read low. activity change, % (values are at about 110 or 230 µM). 480,000 tested, 0.15% active. AID 1347041, 2019; in the data active = activity change below about -30%; inconclusive = mostly about -25% to -30%;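 also: plate controls were DMSO wells for no effect and wells without enzyme for full effect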
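LDH5 2 nM; NADH 0.06 mM, pyruvate 0.2 mM; 200 mM Tris pH 7.4, EDTA, Tween-20; 5 min RT. Detection: diaphorase 0.133 mg/mL + resazurin 37 µM, fluorescence ex540/em590 at 0 and 20 min; normalized to enzyme-free and DMSO wells.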
ADP-Glo counter – qHTS for Inhibitors of PI5P4K: ADP-Glo counter assay; shares compounds with PI5P4K alpha inh; ADP-Glo detection counter-screen, luciferase luminescence, no enzyme; Potency, µM (doses to about 76.9 µM), for inactives: top-dose activity change, negative = inhibition, hits mostly inhibitors; 1,100 tested, under 10 active; active = well fitted curve in the direction sought with a large enough effect; inconclusive = small, poorly fitted or top-dose-only effect, or another doubt; inactive = no such curve, though single readings can be large or run the other way
* = called active by the depositor; ? = inconclusive; nt = no result given.

SMILES	PI4K2A block	D3 ag	D3 antag	PI5P4K alpha inh	LDHA block	ADP-Glo counter
CN(CC(=O)NC1(c2ccccc2)CCC1)c1ncnc2nc[nH]c12	nt	nt	nt	nt	1	nt
Cc1ccc(C)c(NC(=O)c2cnc(N3CCCCC3)c3ccccc23)c1	nt	nt	nt	nt	1	nt
S=c1[nH]c2ccccc2n2c(=S)[nH]nc12	0	3	-25	-29	-17	nt
CC(NC(=O)c1cccnc1)c1ccc(O)cc1 (stereo not given)	nt	nt	nt	nt	-1	nt
CCOCc1c(C(=O)N2CCN(CC(=O)Nc3ccc(F)cc3)CC2)oc2ccccc12	-2	-1	9	-7	-2	nt
CNCCCNC(=O)c1ccc(/C=N/O)nc1	6	-3	1	0	0	nt
N#Cc1nc(COc2ccc(Br)cc2)oc1NCc1ccncc1	nt	nt	nt	nt	-9	nt
CCn1c(C)cc(C(=O)CSc2nc3cc(S(N)(=O)=O)ccc3n2C)c1C	nt	nt	nt	nt	12	nt
CCOC(=O)c1nnn(-c2ccccc2)c1C	-4	-5	-9	0	-3	-1%
O=C(COc1ccccc1)Nc1nc(-c2ccc(Br)s2)ns1	nt	nt	nt	nt	1	nt
Cc1ccc(S(=O)(=O)NCCC2=CCCCC2)cc1	-1	-3	-2	11	-4	nt
CN(c1ccccc1C(=O)O)S(=O)(=O)c1ccc2c3c(cccc13)C(=O)N2	-9	5	-10	-56*	15	-3%
C[C@@H]1CN([C@H](C)CO)C(=O)c2cc(C#CC3CCCCC3)cnc2O[C@H]1CN(C)Cc1cccnc1	4	2	22	-2	3	nt
CCCNC(=O)CSc1nnc(-c2ccco2)n1C	0	7	-11	-51*	-3	-3%
Cc1cccc(N=c2oc3cc(O)ccc3cc2C(N)=O)c1	-12	-3	-11	-55*	1	5%
COc1cccc(/C=C(/C(=O)OCc2nnc(-c3ccc(Br)cc3)o2)c2ccccc2)c1	nt	nt	nt	nt	-2	nt
CC(C)C(=O)N1CCN(c2ccccc2NC(=O)c2ccco2)CC1	413	-2	13	-59*	-7	2%
Cc1cccc(Cn2ncc(Cl)c(Cl)c2=O)c1	15	-40	-21	nt	1	nt
CCOc1ccc(C(Nc2cccnc2)c2cc(Cl)c3cccnc3c2O)cc1 (stereo not given)	-3	8	-58*	-68*	9	0%
Nn1c(SCC(=O)NC(=O)NCc2ccco2)nnc1-c1ccc(OC(F)F)cc1	-13	7	5	-67*	-5	-6%
NC(Cc1ccc(C(F)(F)F)cc1)c1csc(NC(=O)Nc2ccccc2)n1 (stereo not given)	-1	5	0	-56*	-21	-2%
CCc1nc(CNCc2cccc(NC(=O)c3cccc(F)c3)c2)cs1	nt	nt	nt	nt	1	nt
CC(C(=O)Nc1ccccc1Cl)N1CCN(c2ccccc2)CC1 (stereo not given)	nt	nt	nt	nt	-9	nt
COc1ccc(-c2ccc(OC)c([C@H]3[C@H]4C=CC[C@@H](C)[C@@H]4C(=O)N3Cc3ccccc3)c2)cc1C	3	-32	0	2	0	nt
CCn1c(SCC(=O)NC(=O)NCc2ccco2)nc2sc(C)c(C)c2c1=O	-11	1	?	-51*	-1	1%
CCCn1c(NCc2ccc(C)cc2)nc2c1c(=O)n(C)c(=O)n2C	nt	nt	nt	nt	4	nt
COc1ccc(N2CSC3=C(C#N)C(c4cccc(OC)c4OC)CC(=O)N3C2)cc1 (stereo not given)	-4	4	10	-51*	13	-14%
Cc1cc2c(s1)c1cnn(Cc3cccc(C)c3F)c(=O)c1n2C	nt	nt	nt	nt	-1	nt
O=C(CC1C(=O)NCCN1CC1CCCCC1)NCc1cc(F)ccc1F (stereo not given)	-22	-10	-1	-63*	2	6%
